Screens: PubChem, National Center for Advancing Translational Sciences (NCATS)
D1 ag: Allosteric Agonists of the Human D1 Dopamine Receptor: qHTS | D(1A) dopamine receptor (Homo sapiens), P21728 | HEK293 T-REx D1 cells, calcium flux, agonist mode | activation, % at 2 µM | hit rate 1% among 360,000 | AID 504660, 2011; note: 0% is about no effect
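Tetracycline-induced HEK293 TREx D1 cells, force-coupled to calcium signalling, were dye-loaded with a no-wash calcium kit. Compound was pin-added after a 10 s baseline. Fluorescence was read kinetically at 1 cycle/s for 180 s, with calcium rises flagged as agonism.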
D1 PAM: Potentiators of Human D1 Dopamine Receptor: qHTS; D(1A) dopamine receptor (Homo sapiens), P21728; HEK293 TREx D1 cells, calcium flux, dopamine EC20 potentiation; potentiation, % at 10 µM; hit rate 0.036% among 360,000; in the data active = potentiation above about 30%; note: 0% is about no effect
TRHR enhancer: qHTS for Small Molecule Agonists and Allosteric Enhancers of Human TRH Receptor: Primary Screen for Enhancers; Thyrotropin-releasing hormone receptor (Homo sapiens), P34981; enhancement, % at 2 µM; hit rate 0.66% among 360,000; TRHR cells, fluo-8 calcium fluorescence, EC20 TRH enhancement; in the data active = enhancement above about 30%; note: 0% is about no effect
Target sequence (P34981 whole entry, looked up): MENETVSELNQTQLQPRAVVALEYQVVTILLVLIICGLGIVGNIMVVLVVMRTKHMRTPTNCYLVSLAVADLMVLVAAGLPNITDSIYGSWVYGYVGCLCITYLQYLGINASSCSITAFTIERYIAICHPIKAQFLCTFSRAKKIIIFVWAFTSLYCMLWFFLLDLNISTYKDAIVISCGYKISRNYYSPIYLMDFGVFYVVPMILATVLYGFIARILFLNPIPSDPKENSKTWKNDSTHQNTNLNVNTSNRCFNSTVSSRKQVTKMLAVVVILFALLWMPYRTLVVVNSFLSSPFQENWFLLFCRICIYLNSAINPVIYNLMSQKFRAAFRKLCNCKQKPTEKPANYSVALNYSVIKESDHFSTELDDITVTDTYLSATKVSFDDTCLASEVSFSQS
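Enhancer read-out: after compound pinning and an initial kinetic agonist-mode read, an EC20 of TRH (10 nM final) was injected and fluo-8 calcium signal (Ex 480/Em 530) followed at 1 s/cycle for 100 cycles in TRHR-expressing cells.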
D1 antag: Antagonist of Human D 1 Dopamine Receptor: qHTS; D(1A) dopamine receptor (Homo sapiens), P21728; HEK293 TREx D1 cells, calcium flux, dopamine EC80; active compounds read low; activity change, negative = inhibition, % at 10 µM; hit rate 3.2% among 360,000; in the data active = activity change below about -30%; note: % is set by controls: 0 for no effect and ±100 for the full control effect
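Tetracycline-induced HEK293 T-REx cells with force-coupled D1 receptor were loaded with a no-wash calcium dye. Compound was added after a 10 s baseline and read kinetically for 180 s; EC80 dopamine was then added and calcium flux followed another 180 s.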
TRHR ag: qHTS for Small Molecule Agonists and Allosteric Enhancers of Human TRH Receptor: Primary Screen for Agonists. TRHR cells, calcium flux fluo-8, FDSS agonist mode. activation, % at 2 µM. hit rate 0.18% among 360,000; note: 0% is about no effect
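Fluo-8-loaded TRHR cells; 10 s baseline, compound added, kinetic Ca2+ fluorescence read 1/s, agonist mode.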
Active calls of the source: *; . = no result shown. Rows were chosen to be rich in hits. Some 4.6% of all compounds tested hit in one or more screens of this group. Cut-off read from the data, not from the text of the source, unless noted: active = activation above about 30%; inactive = the rest.

SMILES | D1 ag | D1 PAM | TRHR enhancer | D1 antag | TRHR ag
COc1ccc(NC(=O)COC(=O)CNC(=O)c2cccs2)cc1Cl | -0.1 | . | 2.1 | -34.3* | -0.3
CC(C)c1ccccc1NC(=O)CSc1nnc(COc2ccccc2)o1 | 2.0 | -3.2 | 3.3 | -24.2 | -0.5
O=C(CCCC(=O)c1ccc(F)cc1)c1ccc(F)cc1 | 3.5 | 1.8 | -3.8 | -1.7 | 1.2
CCOc1ccc(NC(=O)CC2C(=O)N(c3cccc(C)c3)C(=O)N2Cc2cccnc2)cc1 (stereo unspecified) | 2.8 | -2.4 | -1.4 | 1.0 | -0.3
CC(=O)c1ccc(OC(=O)c2ccc(Br)o2)cc1 | 59.5* | -4.0 | 0.3 | -16.3 | -2.0
O=C(N/N=C/c1ccc(OC(=O)c2ccccc2)c([N+](=O)[O-])c1)c1ccc(O)cc1 | 4.2 | -9.5 | -3.4 | -33.1* | -0.7
COc1ccc(C2=NOC(C(=O)NCc3cccnc3)C2)cc1 (stereo unspecified) | 2.2 | -7.0 | -6.5 | 2.2 | 0.4
COc1ccc(-c2nnc(NC(=O)CSc3ccc(Cl)cc3)s2)cc1OC | 1.6 | 5.2 | 24.9 | -0.1 | 1.0
Cc1cc(Br)ccc1NC(=O)c1cc2c(=O)n(C)c3cc(Cl)ccc3c2s1 | 0.8 | 8.2 | 2.1 | 5.4 | 1.0
O=C(C1CCC1)N1CCc2cc(S(=O)(=O)N3CCN(c4ccccc4)CC3)ccc21 | 7.2 | -1.5 | -1.1 | -9.2 | 0.0
CN(C(=O)c1cc2sccc2n1C)C1CCCCC1 | 2.9 | 2.2 | -0.9 | -35.3* | -0.1
COc1cc(OC)cc(-n2c(=O)[nH]c3cc(C(=O)NCCc4ccc(C)cc4)ccc3c2=O)c1 | 5.0 | 1.5 | 3.0 | 4.7 | 0.4
CC(=O)c1ccc(OCCCC(=O)N2CCN(S(=O)(=O)c3ccc(C)cc3C)CC2)cc1 | 8.4 | -10.5 | -7.9 | -30.6* | -0.2
O=C(NCCc1ccc(Cl)cc1)Nc1ccc(Cl)cc1 | 6.6 | -2.1 | -1.0 | -34.4* | -1.1
CCCOc1ccc(/C(O)=C2/C(=O)C(=O)N(CCCOC)C2c2ccncc2)cc1 (stereo unspecified) | -1.1 | 7.0 | 1.2 | 9.7 | 0.1
CC1CCN(c2nc3c(S(=O)(=O)c4ccc(Cl)cc4)nnn3c3ccsc23)CC1 | 1.2 | 0.5 | 19.0 | 9.3 | -0.2
COc1ccc(CC(=O)Nc2cc(S(=O)(=O)N3CCCCC3)ccc2C)cc1 | 2.8 | 0.3 | -12.9 | 3.3 | -0.2
O=[N+]([O-])c1cccc(-c2ccc(/C=N/Nc3nc(N4CCCCC4)nc(N4CCCCC4)n3)o2)c1 | 4.6 | 0.8 | -2.3 | 3.1 | -1.1
CCN1CCN(c2ccc(S(=O)(=O)N3CCOCC3)cc2NC(=O)c2cc(Cl)nc3ccccc23)CC1 | 3.6 | -3.7 | -5.7 | -32.6* | -0.1
C=CCN1C=CC(=C/C=C(/C#N)C(=O)OCC)C=C1 | 92.7* | 13.2 | 0.5 | -12.7 | 37.0*
COc1ccc(C2CC(c3ccc4ccccc4c3)=NN2C(=O)CN2C(=O)CCC2=O)cc1 (stereo unspecified) | 8.9 | 0.2 | 2.8 | -30.2* | 0.3
CC(C)Cc1ccc(C(C)NC(=O)c2ccc(=O)[nH]c2)cc1 (stereo unspecified) | 49.4* | 0.9 | 0.7 | -16.3 | 4.8
Nc1cc(S(=O)(=O)N2CCOCC2)ccc1Oc1cccc(Br)c1 | 11.7 | -10.6 | -3.3 | -44.2* | 0.2
COc1ccc(Nc2ncnc3c2nc2n3CCCCC2)cc1 | 0.1 | 7.6 | 2.8 | -8.5 | -0.5
CN(C)CCCNc1ncnc2c1cnn2-c1ccccc1 | 3.1 | -4.8 | -4.8 | -14.4 | 1.2
SMILES | D1 ag | D1 PAM | TRHR enhancer | D1 antag | TRHR ag
C/C(=N/NC(=O)CNC(=O)c1cccnc1)c1ccc(Cl)c(Cl)c1 | -0.5 | -1.9 | 1.6 | -1.9 | 0.2
COC(=O)c1nc2ccc(C)cn2c1F | 0.3 | -3.5 | -4.2 | -58.1* | 0.3
CCc1cccc(NC(=O)Nc2cccs2)c1 | 9.7 | -9.1 | 2.5 | -18.7 | 1.6
CCOc1ccc(C(=O)c2cn(CC(=O)Nc3ccc(C)c(C)c3)c3ccc(OCC)cc3c2=O)cc1 | 1.9 | -2.0 | 8.9 | 5.4 | 0.9
Cc1cc(C(=O)N2CCCC(N3CCN(Cc4ccc5c(c4)OCO5)CC3)C2)n[nH]1 (stereo unspecified) | 1.8 | -5.5 | 3.3 | 18.2 | 0.0
COC(=O)c1sccc1S(=O)(=O)N1CCCC(N(C)CCc2ccccn2)C1 (stereo unspecified) | 3.8 | -4.5 | 6.6 | -34.7* | 0.2
